The campaign covered roughly 16,000 compounds. About 4,000 (25%) were called active. Inconclusive results (about 26%) are left out. A selection follows. Unmarked numbers belong to inactive results. The call rests on the fitted dose curve; in most records, active means well fitted curve in the direction sought with a large enough effect; inconclusive means small, poorly fitted or top-dose-only effect, or effect the other way; inactive means no such curve, though single readings can be large or run the other way.
Target: Cytochrome P450 2C9 (Homo sapiens) (UniProt P11712)
Sequence (P11712 whole entry, looked up): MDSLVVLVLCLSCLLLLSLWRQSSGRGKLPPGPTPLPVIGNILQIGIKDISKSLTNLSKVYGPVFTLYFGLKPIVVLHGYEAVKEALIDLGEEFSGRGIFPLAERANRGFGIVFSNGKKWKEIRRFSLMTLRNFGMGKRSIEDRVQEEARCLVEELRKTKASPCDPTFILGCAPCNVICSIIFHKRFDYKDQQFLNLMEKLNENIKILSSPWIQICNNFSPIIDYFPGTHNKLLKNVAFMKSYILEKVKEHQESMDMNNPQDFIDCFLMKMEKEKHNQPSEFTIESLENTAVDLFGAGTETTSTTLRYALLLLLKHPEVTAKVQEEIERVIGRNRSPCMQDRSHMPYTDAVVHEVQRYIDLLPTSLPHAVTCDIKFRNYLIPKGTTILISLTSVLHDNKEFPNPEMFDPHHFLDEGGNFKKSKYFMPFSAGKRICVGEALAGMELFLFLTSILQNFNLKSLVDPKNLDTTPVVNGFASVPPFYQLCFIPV
Assay: Cytochrome panel assay with activity outcomes
Conditions: recombinant CYP, pro-luciferin dealkylation, luminescence, p450-cyp2c9; series mostly up to 57.1 µM
On the % scale 0 is the no-effect control and ±100 the full control effect.

| Compound | activity, negative = inhibition | AC50 |
| --- | --- | --- |
| CN=c1nc(-c2ccccc2)n(-c2ccccc2)s1 | – | 2 µM (active) |
| COc1ccc(OC)c2[nH]c(=O)c(CCNS(=O)(=O)c3ccc(Cl)cc3)cc12 | – | 2.24 µM (active) |
| O=c1c2ccccc2ncn1CCCSc1ccccc1 | – | 14.1 µM (active) |
| NC1=NC2(CCCCC2)N=C(Nc2ccc(F)cc2F)N1 | – | inactive |
| COc1ccc(-c2cc(C(F)(F)F)nc(N3CCOCC3)n2)cc1OC | – | 3.98 µM (active) |
| O=C(c1ccco1)N1CCC2(CC1)CN(Cc1cc(C(F)(F)F)cc(C(F)(F)F)c1)C2 | – | inactive |
| Cc1nonc1NC(=O)OCCN1CCOC1=O | – | inactive |
| CS(=O)(=O)Nc1cccc(-c2ccc3ncnc(NCCN4CCOCC4)c3c2)c1 | 19% [at 2.29 µM] | – |
| N#Cc1c(NC(=O)C2CC(c3ccccc3Cl)=NO2)sc2c1CCC2 (stereo unspecified) | – | 0.708 µM (active) |
| Cc1ccsc1/C=C1/SC(=O)N(CC(=O)N2CCOCC2)C1=O | – | inactive |
| CC1=CC(C)(C)Nc2ccc(CSc3ccccc3)cc21 | – | 0.2 µM (active) |
| Clc1ccc2c(c1)N(CCCN1CCCC13CCCCC3)c1ccccc1S2 | 10.5% [at 11.4 µM] | – |
| CCOc1ccc(CN(C(=O)c2oc3ccccc3c2C)C2CCS(=O)(=O)C2)cc1 (stereo unspecified) | – | 8.91 µM (active) |
| CN(C)CCNS(=O)(=O)N(C)C | 11.3% [at 11.4 µM] | – |
| O=C(O)C1=CCNCC1 | – | inactive |
| Cc1nc(S(=O)(=O)N2CCOCC2)c(C#N)c(C)c1Cl | – | inactive |
| CCOc1nc(N2CCCCC2)nc(-n2cc(-c3ccccc3)nn2)n1 | – | 2.24 µM (active) |
| C=CCn1c(SCC(=O)N2CCc3ccccc3C2)nc2ccccc2c1=O | – | 0.2 µM (active) |
| COc1ccc(C(=O)Nc2cccc(OC(=O)c3ccc(C)c(C)c3)c2)cc1 | – | 3.55 µM (active) |
| Cc1nn(C(C)C(=O)Nc2ccc(Cl)cn2)c(C)c1[N+](=O)[O-] (stereo unspecified) | – | 14.1 µM (active) |
| CCCNC1CCS(=O)(=O)C1 (stereo unspecified) | – | inactive |
| COc1ccc(NC(=O)C23CC4CC(C2)CC(n2cnc(Br)n2)(C4)C3)c(C)c1 | – | inactive |
| CS(=O)(=O)Nc1cccc(-c2cc(NCc3ccccc3)ncn2)c1 | 22.3% [at 2.29 µM] | – |
| CC(C)c1cc(C(F)(F)F)nc(NNc2nc(C(C)C)cc(C(F)(F)F)n2)n1 | -27.5% [at 11.4 µM] | – |
| CCOC(=O)C1C(=O)C=C(c2ccc(NS(C)(=O)=O)cc2)CC1c1ccco1 (stereo unspecified) | – | 4.47 µM (active) |
| CC(Oc1ccc(O)cc1)(P(=O)(O)O)P(=O)(O)O | – | inactive |
